PubChem BioAssay (NCI)
Compounds without any hit were thinned out: in the full panel of roughly 83,000, 20% have a hit.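 Interpretation: 100, growth as untreated; towards 0, rising growth inhibition; 0, no net growth; 0 to -100, cell death. Compounds scoring below 10 were considered active.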 Unmarked numbers belong to inactive results.

test system: SK-OV-3 ovarian; assay: NCI-60 one-dose screen, 48 h (100 = growth as untreated, 0 = no growth, -100 = all killed); details: 10 µM unless noted

Row | SMILES | growth
1 | O=[N+]([O-])c1ccc(-c2cc3c(Nc4ccc(Sc5nc6ccccc6s5)c(Cl)c4)ncnc3s2)cc1 | 37.1%
2 | OCCCCc1nccc2c1[nH]c1ccccc12 | 112%
3 | CCOC(=O)c1sc(-c2ccc(OS(=O)(=O)c3ccc(C(C)(C)C)cc3)c(C=O)c2)nc1C | 85.5%
4 | CCOC(=O)C1=C(C)NC(SCc2nnc(-c3ccc(Cl)cc3)o2)=NC1c1ccc(Cl)cc1Cl (stereo not given) | 90.3%
5 | CCN(CC)CCOc1ccc(/C(=C(\C)c2ccc(OC)c(F)c2)c2ccc(Cl)cc2)cc1 | 91.1%
6 | O=C1/C(=C/c2ccccc2[N+](=O)[O-])COc2ccc(O)c(O)c21 | 40.8%
7 | O=C(O)c1ccc(CO)o1 | 116%
8 | Cn1ccnc1C(=O)/C=C/c1ccc(C(=O)Nc2ccc(S(F)(F)(F)(F)F)cc2)cc1 | 61.2%
9 | COc1ccc(/C=C2\COc3ccc(O)cc3C2=O)cc1OC | 93.1%
10 | O=C(Nc1ccccc1)c1sc(-c2cccc(C(F)(F)F)c2)cc1O | 74.6%
11 | COc1ccc(/C(C)=C(\c2ccc(Cl)cc2)c2ccc(OCCCN(C)C)cc2)cc1F | 81.9%
12 | COc1ccc(Cn2cnc3cc(C(=O)Nc4cccc5ccccc45)ccc32)c(OC)c1 | 31% [30 µM]
13 | COc1ccc(-n2sc(=O)n(Cc3ccc(COC(=O)C(C)c4ccc(CC(C)C)cc4)cc3)c2=O)cc1 (stereo not given) | 96.1%
14 | CC(C)(C)N1CC(OC(N)=O)C1 | 113%
15 | O=C1NCC(=O)N(Cc2ccco2)[C@H]1Cc1ccccc1 | 96.7%
